# Several values for one entry are separate records, joined by “and”; a condition that tells them apart may be missing. Identical values can stand only once. Results filed as inconclusive are left out. Entries that show only a call come without a potency. Unmarked numbers belong to inactive results. Activity calls are given as the source filed them. The call rests on the fitted dose curve.
# Experiment: qHTS assay to identify small molecule agonists of H2AX - cell viability counter screen (AID 1224847); further: nearly all actives have a fitted effect of over 30% in size; on activity change, negative = cytotoxicity: top concentration of the series differs between compounds
# Details: CHO-K1 viability, CellTiter-Glo luminescence, 3 h; series mostly up to 154 µM; activity change, negative = cytotoxicity: at the top concentration
# Description: National Center for Advancing Translational Sciences [NCATS]
# NIH Chemical Genomics Center [NCGC]
# U.S. Environmental Protection Agency [EPA]
# National Institutes of Environmental Health Sciences [NIEHS]
# National Toxicology Program [NTP]
# U.S. Food and Drug Administration [FDA]
# HTRF phospho-H2AX (Ser139) assay (Cisbio Bioassays, US) enables the quantitative detection of the histone variant H2AX when phosphorylated on serine 139. When double-stranded DNA breaks, either by ionizing radiation or endogenous physiological processes, H2AX becomes phosphorylated at Ser139. This phospho-Ser139 serves as a sensitive biomarker for the detection of such breaks, localizing the site of DNA repair. So, HTRF phospho-H2AX Ser139 is a pertinent assay to study genome stability, the cell cycle, DNA repair, and it serves as a biomarker for cancer, and to understand aging. Wild type CHO-K1 cells were used to identify the inducers of Phospho-H2AX Ser 139 from the Tox21 compound collections. Also cytotoxicity of the Tox21 10K compound library against the CHO-K1 cell line was tested by measuring the cell viability using CellTiter-Glo assay (Promega, Madison, WI).
# Tox21 Assay Protocol Summary:
# The CHO-K1 cells suspended in culture medium containing 10% FBS were dispensed at 1000 cells/ 3 ul/well in 1536-well white wall/solid bottom plates (Greiner Bio-One North America, NC) using a Multidrop Combi (Thermo Fisher Scientific Inc., Waltham, MA). After the assay plates were incubated at 37C overnight, 23 nl of compounds at 15 concentrations (from 5-48 columns) or positive control (from 1 to 4 columns) were transferred to the assay plates using a Pintool station (Wako, San Diego, CA) into each well resulting in a final DMSO concentration of 0.76%. After 3hr incubation at 37C, 3 uL/well CellTiter-Glo luminescent cell viability reagent (Promega Corporation, Madison, WI) was added using a Flying Reagent Dispenser (FRD) (Aurora Discovery, CA). After incubation at room temperature for 30 min, the luminescence intensity was read using a ViewLux plate reader (PerkinElmer, Waltham, MA).
# Potency means the concentration at half of the fitted maximal effect.
Structure (SMILES),Potency,"activity change, negative = cytotoxicity"
CSc1nc(NC(C)C)nc(NC(C)C)n1,inactive,
COP(=S)(OC)Oc1ccc(Sc2ccc(OP(=S)(OC)OC)cc2)cc1,,-2.04% [at 70.9 µM]
COc1ccc(CO)cc1,inactive,
C[N+](C)(C)CC(=O)[O-],inactive,
CCCCOCCOC(C)=O,inactive,
ClCC(Cl)CCl,inactive,
CCCCC(C#N)(Cn1cncn1)c1ccc(Cl)cc1 (stereo not given),,-12.9%
OCCOCCO,inactive,
Nc1ccc([N+](=O)[O-])cc1N,inactive,
CC(C)(c1ccccc1)c1ccc(O)c(C(C)(C)c2ccccc2)c1,28.1 µM (active) and 56.6 µM (active),
CC(C)(c1ccccc1)c1ccc(O)cc1,112 µM (active) and 101 µM (active),
CCCCCCCCCCCCCl,inactive,
CC1CC(=O)O1 (stereo not given),inactive,
CNC(=O)Oc1cccc2c1OC(C)(C)C2,inactive,
CCCCOC(=O)COC(=O)c1ccccc1C(=O)OCCCC,inactive,
COP(=S)(OC)SCn1nnc2ccccc2c1=O,inactive,
CN(C)P(=O)(N(C)C)N(C)C,inactive,
CC[n+]1c(-c2ccccc2)c2cc(N)ccc2c2ccc(N)cc21,,-8.01% [at 70.9 µM]
O=P(OCCCl)(OCCCl)OCCCl,inactive,
Clc1ccccc1-c1nnc(-c2ccccc2Cl)nn1,100 µM (active),

Structure (SMILES),Potency,"activity change, negative = cytotoxicity"
Cl,,0.423%
N#Cc1c(Cl)c(Cl)c(Cl)c(C#N)c1Cl,55.6 µM (active),
O=C1Nc2ccc(Cl)cc2C(c2ccccc2)=NC1O (stereo not given),inactive,
O=C(O)CF,inactive,
S=c1[nH]c2ccccc2[nH]1,inactive,
c1ccc(C2CO2)cc1 (stereo not given),inactive,
CCOC(=O)c1ccccc1N,inactive,
CCC1(c2ccc(N)cc2)CCC(=O)NC1=O (stereo not given),inactive,
Cc1cc(Cl)ccc1N=CN(C)C,inactive,
O=NN1CCOCC1,inactive,
CC(C)(c1ccc(OCC2CO2)cc1)c1ccc(OCC2CO2)cc1 (stereo not given),inactive,
ClCc1ccccn1,inactive,
CC(O)CN(CC(C)O)CC(C)O (stereo not given),inactive,
Oc1ccc(Cl)cc1Cc1ccccc1,89.8 µM (active) and 81 µM (active),
CCC/C=N/O,inactive,
CC(C)(O)C#N,,-1.34%
C[C@]12CC[C@H]3[C@@H](CCC4=CC(=O)CC[C@@H]43)[C@@H]1CC[C@@H]2O,,0.916% [at 70.9 µM]
CCNCC,inactive,
O=NN(c1ccccc1)c1ccccc1,inactive,
CCC(=O)Nc1ccc(Cl)c(Cl)c1,,-7.62%
